Source: publication PMC4336329 (PLoS ONE, 2015)
The whole screen tested about 310,000 compounds, of which about 14,000 (4.5%) showed an effect of 50% or more. The effect is printed as a negative number. This excerpt belongs to a sample that is enriched for strong results.

The molecules below were run against human ether-à-go-go-related gene (hERG) potassium channel (human, UniProt Q12809) (assay: primary screen, population patch clamp on CHO cells stably expressing hERG; higher = less effect of the substance).
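Further: peak tail current of the secondary pulse compared with the same well before compound.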

human ether-à-go-go-related gene (hERG) potassium channel, sequence (Q12809 whole entry, looked up): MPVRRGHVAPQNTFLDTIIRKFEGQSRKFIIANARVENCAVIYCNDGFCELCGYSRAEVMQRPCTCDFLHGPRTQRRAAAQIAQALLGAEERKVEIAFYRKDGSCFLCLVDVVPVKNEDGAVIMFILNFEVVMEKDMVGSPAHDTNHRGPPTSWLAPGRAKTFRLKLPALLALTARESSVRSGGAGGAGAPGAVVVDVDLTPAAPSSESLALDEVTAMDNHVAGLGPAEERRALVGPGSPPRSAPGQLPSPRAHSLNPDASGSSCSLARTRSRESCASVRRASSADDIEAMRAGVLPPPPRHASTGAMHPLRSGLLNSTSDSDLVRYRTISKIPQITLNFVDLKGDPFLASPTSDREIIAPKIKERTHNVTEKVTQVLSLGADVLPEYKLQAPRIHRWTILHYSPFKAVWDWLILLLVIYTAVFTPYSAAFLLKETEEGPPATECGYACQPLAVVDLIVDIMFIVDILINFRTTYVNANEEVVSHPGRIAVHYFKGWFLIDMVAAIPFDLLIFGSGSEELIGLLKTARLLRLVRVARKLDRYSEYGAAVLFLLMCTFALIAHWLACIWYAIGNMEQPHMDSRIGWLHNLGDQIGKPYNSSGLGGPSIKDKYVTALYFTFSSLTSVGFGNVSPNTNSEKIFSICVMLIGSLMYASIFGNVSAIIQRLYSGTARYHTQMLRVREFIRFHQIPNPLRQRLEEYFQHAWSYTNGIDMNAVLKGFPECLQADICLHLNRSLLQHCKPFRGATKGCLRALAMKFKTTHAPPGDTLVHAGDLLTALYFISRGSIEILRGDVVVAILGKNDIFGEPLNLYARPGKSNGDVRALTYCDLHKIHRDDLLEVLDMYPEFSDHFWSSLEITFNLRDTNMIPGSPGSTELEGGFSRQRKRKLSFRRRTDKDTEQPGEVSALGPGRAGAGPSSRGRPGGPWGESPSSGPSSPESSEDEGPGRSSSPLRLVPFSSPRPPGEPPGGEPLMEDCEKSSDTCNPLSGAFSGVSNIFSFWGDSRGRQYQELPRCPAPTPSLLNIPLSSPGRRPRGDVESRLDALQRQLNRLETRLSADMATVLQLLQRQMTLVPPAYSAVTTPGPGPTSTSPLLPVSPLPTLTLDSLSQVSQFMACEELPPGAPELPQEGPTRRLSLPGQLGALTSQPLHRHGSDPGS

SMILES	hERG current change (%, negative = inhibition) at 10uM [%]
CC(=O)c1ccc(Nc2cc(C)nc3ccccc23)cc1	-31.3
O=C(O)c1cccc([N+](=O)[O-])c1C(=O)Nc1cccc2ccccc12	21.9
Cc1cccc(N2CCN(C(=O)c3cc4c(=O)[nH]c5ccccc5c4n3C)CC2)c1C	14.6
COc1cccc(CC2(CO)CCCN(Cc3cn[nH]c3-c3cc(C)ccc3C)C2)c1 (centres unmarked)	-59.2
Cc1ccc(N2C(=O)C(CN3CCCCC3)C2c2ccccc2)cc1 (centres unmarked)	-62.6
C[C@@H]1CCC2[C@](C)(CO)[C@@H](O)CC[C@]2(C)[C@@]12CCC(CO)(CCO)O2 (some centres unmarked)	26.8
CCc1nnc(NC(=O)c2cc(S(=O)(=O)N(CC)CC)ccc2Cl)s1	-7.31
Cn1c(=O)oc2cc(S(=O)(=O)NC3CCN(Cc4ccccc4)CC3)ccc21	-36.4
COc1ccc(-c2nc3ccccc3c(=O)n2-c2ccc(OC)cc2)cc1	-4.5
Nc1ccc(C(=O)Oc2ccc([N+](=O)[O-])cc2)cc1	10.9
O=C(CCCc1ccccc1)Nc1ccnn1C1CCN(Cc2ccc(Cl)cc2)CC1	-74.8
Cc1ccc(S(=O)(=O)Nc2ccc(SC(F)F)cc2)c(C)c1	10.3
O=C(NC(=S)N1CCOCC1)c1ccccc1Cl	12.7
Cc1ccc(C)c(NC(=O)CN(C)C(=O)c2cccc(S(=O)(=O)N3CCN(Cc4ccccc4)CC3)c2)c1	9.47
Cc1cc(CN(C)C(=O)CC2C(=O)NCCN2Cc2ccc(F)c(F)c2)on1 (centres unmarked)	31.1
O=S(=O)(Nc1ccncc1)c1cc(Cl)c(Cl)cc1Cl	0.0869
Cc1cccc(NC(=O)c2ccc(S(=O)(=O)N3CCOCC3)cc2)n1	19.5
CCCCn1c(SCC(=O)NCc2ccccc2)nc2ccc(N3CCOCC3)cc2c1=O	-13.9
COC(=O)c1sccc1NC(=O)c1c(F)c(F)c(F)c(F)c1F	27

SMILES	hERG current change (%, negative = inhibition) at 10uM [%]
OCC[C@@H]1C[C@H](O)[C@@H](O)[C@@]2(Cc3ccccc3CCO2)O1	10.6
Nc1cccc(NP(=O)(c2ccccc2)c2ccccc2)c1	11.7
C/C(=N\Nc1ccc2nncn2n1)c1ccc(Br)s1	6.83
COc1ccccc1NC(=O)CN1CCC(n2nnc3cc(F)ccc32)CC1	-55.4
Cc1ccc(OCC(=O)N2CCC(Cc3ccccc3)CC2)c([N+](=O)[O-])n1	-67.7
O=C(/C=C/c1ccccc1)NC(=S)Nc1ccc(CN2CCOCC2)cc1	-18.9
O=C(CN1CCN(S(=O)(=O)c2ccccc2)CC1)Nc1ccccc1Cl	-6.93
COc1ccc2c(c1)C(C)CC(C)(C)N2C(=O)CSc1ncn[nH]1 (centres unmarked)	-10.9
COc1cc(CN2CCCC(C(=O)c3ccc(C(C)(C)C)cc3)C2)cc(OC)c1O (centres unmarked)	-47.3
COC(=O)C1CCN(C(=O)N2CCOCC2)CC1	5.68
Cc1cc(Nc2ccccc2)c2c([N+](=O)[O-])cc(C)c(C)c2n1	-9.29
CC(C)OC(=O)c1sc2nc(-c3ccccc3)ccc2c1N	16.7
CCC12CN3CCN(CC(C3)/C1=N/NC(N)=O)C2	21
Cc1ccc(CN(C(=O)c2cc3ccccc3oc2=O)C2CCS(=O)(=O)C2)cc1 (centres unmarked)	-34
Cc1ccc(C2(c3ccccc3)NC(=O)N(CC(=O)NCc3ccccc3)C2=O)cc1C (centres unmarked)	-23
COc1cccc(CNC(=O)C2=C(C)C(=O)OC23CCC(C)CC3)c1 (centres unmarked)	-5.65
COc1cc(OC)cc(C(=O)O/N=C(\N)c2ccccn2)c1	7.21
COc1ccccc1CNC(=O)c1cc(-c2ccccc2)nn1CC1CC(c2cccnc2)=NO1 (centres unmarked)	-71.2
O=c1[nH]c(=O)n(Cc2ccccc2)c(O)c1C=NCCCn1ccnc1	1.23

SMILES	hERG current change (%, negative = inhibition) at 10uM [%]
CC(Nc1nc(N2CCN(S(C)(=O)=O)CC2)nc2ccccc12)c1ccccc1 (centres unmarked)	-60.9
O=C(O)CC1c2ccccc2CCN1S(=O)(=O)c1ccccc1 (centres unmarked)	-1.51
COc1ccccc1C(=O)COC(=O)CCNS(=O)(=O)c1ccc(C)c(C)c1	-21.9
CCOC(=O)N1CCC(NC(=O)Cc2ccccc2)CC1	15.6
COc1ccc(CC(=O)N2CCC(Nc3nc4ccccc4n3Cc3ccc(F)cc3)CC2)cc1	-71.7
CN(CCOc1ccccc1)C(=O)c1ccc(N2CCCC2)c([N+](=O)[O-])c1	-27.5
O=C(Nc1ccccc1SCC1CSc2nc3ccccc3c(=O)n21)c1cccc(Cl)c1 (centres unmarked)	-75.5
COc1ccc(C(c2nnnn2Cc2cccs2)N2CCN(c3ccccc3)CC2)cc1OC (centres unmarked)	-63.5
Cl.Fc1ccc(C(c2nnnn2C2CCCC2)N2CCN(Cc3ccncc3)CC2)cc1 (centres unmarked)	-24.8
CCN(CC)CCCOc1ccc(Cl)c(Cl)c1	-60.5
CCOC(=O)C1CCCN(Cc2ccc3c(c2)OCO3)C1 (centres unmarked)	-9.12
COc1ccc(CCN(C)Cc2ccc(F)cc2F)cc1OC	-0.788
CCc1cc2c(Nc3ccc(O)cc3)nc(C)nc2s1.Cl	8.46
COc1cc(/C=N/NC(=O)CCN2CCN(C(c3ccccc3)c3ccccc3)CC2)ccc1O	-78.7
COC(=O)c1cc(CSC(=N)N)ccc1OCCC(C)C.Cl	-3.46
CC(NC(=O)Nc1ccc(Cl)cc1)C1CCCO1 (centres unmarked)	7.05
CC(CC(=O)Nc1ccc(S(=O)(=O)Nc2ncccn2)cc1)c1ccccc1 (centres unmarked)	6.78
O=C(Cc1ccc([N+](=O)[O-])cc1)N1CCN(Cc2ccc3c(c2)OCO3)CC1	-45.5
